Many of the other results were omitted from the sample, so hits are more common in it than they were.
TSHR agonist: agonists of human thyroid stimulating hormone receptor; P16473; HEK293-CNG-TSHR cells (CNG channel as cAMP sensor), membrane potential dye, cAMP; Potency, µM (titrated, usually from 57.1 µM), without a hit: at the top dose activation, hits mostly activators; actives 0.48% (n = 73,000); AID 926; active means well fitted activation curve with a large enough effect in the main read-out, with a control signal flat, not every such curve was filed as active; inconclusive means small, poorly fitted or top-dose-only effect, or a change in a side signal; inactive means no such curve, though single readings can be large or run the other way; % of control where 0% means no effect;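 further: the control signal comes from parental cells without the receptor; potency means the concentration at half of the fitted maximal effect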
Target sequence (P16473 whole entry, looked up): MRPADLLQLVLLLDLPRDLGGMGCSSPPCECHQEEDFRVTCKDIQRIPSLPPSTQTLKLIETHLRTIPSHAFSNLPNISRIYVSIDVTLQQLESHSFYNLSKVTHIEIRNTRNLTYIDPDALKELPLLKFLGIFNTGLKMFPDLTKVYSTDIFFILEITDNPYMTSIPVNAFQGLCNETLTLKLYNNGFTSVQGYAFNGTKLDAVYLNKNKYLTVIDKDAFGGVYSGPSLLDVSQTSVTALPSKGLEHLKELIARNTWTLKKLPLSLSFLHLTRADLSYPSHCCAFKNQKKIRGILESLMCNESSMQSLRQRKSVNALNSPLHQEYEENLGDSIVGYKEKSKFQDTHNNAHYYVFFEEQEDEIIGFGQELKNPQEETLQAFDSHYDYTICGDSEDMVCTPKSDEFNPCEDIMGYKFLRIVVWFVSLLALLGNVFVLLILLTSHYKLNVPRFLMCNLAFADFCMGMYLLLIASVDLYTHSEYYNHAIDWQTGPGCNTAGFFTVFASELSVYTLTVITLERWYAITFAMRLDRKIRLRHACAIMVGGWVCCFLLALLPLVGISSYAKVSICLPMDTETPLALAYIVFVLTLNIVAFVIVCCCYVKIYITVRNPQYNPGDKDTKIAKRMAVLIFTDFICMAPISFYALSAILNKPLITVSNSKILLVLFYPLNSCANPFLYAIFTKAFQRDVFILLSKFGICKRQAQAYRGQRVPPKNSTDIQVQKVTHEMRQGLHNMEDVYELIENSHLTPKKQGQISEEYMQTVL
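HEK 293 cells stably expressing TSHR and a cAMP-gated CNG channel; parental CNG-only cells as counterscreen. Cells preloaded 60 min with membrane potential dye plus 100 uM RO 20-1724, then compound 30 min; fluorescence read at 590 nm.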
HEK293 cAMP cs: parental HEK293 cAMP activation (counter-screen); parental HEK293 CNG cAMP sensor, membrane potential fluorescence; Potency, µM (titrated, usually from 57.1 µM), inactives show at the top dose activation, most hits filed as activators; AID 938; actives 2.5% (n = 73,000); further: potency means the concentration at half of the fitted maximal effect; % of control where 0% means no effect; nearly all actives have a fitted effect of over 55% in size
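Parental HEK 293 cells stably expressing a modified CNG channel (no TSHR) report cAMP rise as membrane depolarization. Membrane potential dye with 100 uM RO 20-1724 was loaded for 60 min at room temperature, then compound added for 30 min; fluorescence read at 590 nm.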
Peg3 imprint: inducers of genomic imprint erasure in mouse ES cells. AID 1948. actives 0.02% (n = 110,000). mouse ES Peg3-LacZ reporter, beta-gal luminescence, 40 h. Potency, µM (top dose mostly 60.7 µM), for inactives: top-dose activity change, positive = activation, most hits filed as activators; further: potency means the concentration at half of the fitted maximal effect
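Readout: BetaGlo luminescence (5 min, room temp) for LacZ from the normally silent maternal Peg3 allele in female Peg3LacZ-Neo ES cells. Cells 300/well, 40 h, 37C, 5% CO2. Data normalized per plate to negative controls.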
parental cAMP: raises cAMP in parental HEK293 cells lacking TSH receptor; shares compounds with TSHR agonist; activity change, negative = inhibition, % at 32.9 µM; 150 tested, under 10 active; parental HEK293 CNG biosensor, cAMP membrane potential fluorescence
* hit, by the source's call; ? = inconclusive; · = no result given; [ ] = dose if it differs, or a comment. Unless noted, the call rests on the fitted dose curve; in most records, active means well fitted curve in the direction sought with a large enough effect; inconclusive means small, poorly fitted or top-dose-only effect, or another doubt; inactive means no such curve, though single readings can be large; an effect the other way counts as inactive or inconclusive.

SMILES	TSHR agonist	HEK293 cAMP cs	Peg3 imprint	others
COCCOC(=O)c1c(C)oc2ccc(OCc3cc(C(=O)OC)oc3C)cc12	?	25µM*	-16%
COc1ccc(-n2c(COc3ccccc3)nnc2SCc2ccc(C#N)cc2)cc1	15%	17%	-16%
Cc1ccccc1-c1nc2scc(CCNS(=O)(=O)c3ccccc3)n2n1	·	·	-10%[10.9 µM]
COc1ccc2c(C)cc(=O)oc2c1C	11%	7%	-10%	parental cAMP=-52[25.6 µM]
COc1cccc(-c2cc(C(F)(F)F)n3ncc(C(=O)NCC4CCCO4)c3n2)c1 (centres undefined)	?	?	1%
O=S(=O)(c1ccccc1)N1CCN(C2CCN(Cc3ccccc3)CC2)CC1	8%	23%	-14%	parental cAMP=1[25.6 µM]
Cc1ccccc1-n1nnnc1SCC(N)=O	-1%	5%	-8%
O=c1c2ccccc2ncn1-c1ccc2c(c1)OCCO2	6%	7%	·	parental cAMP=6[25.6 µM]
COc1ccc(OC)c(C(=O)COC(=O)c2c(OC)cccc2OC)c1	2%	6%	-9%
COc1cccc(CN2C(=O)CN(C3CCCCC3)C(=O)C2c2ccc(F)cc2)c1 (centres undefined)	13µM*	15%	-17%	parental cAMP=-5
CC(C)(C)n1ncc2c(=O)n(Cc3ccc(Cl)cc3Cl)cnc21	?	?	-16%
CCOC(=O)CSc1nnc2n1C(C)(C)Cc1ccccc1-2	-3%	20%	-4%
CN(Cc1ccco1)c1cc(-c2cccnc2)ncn1	10%	-8%	-9%
Cc1nn(-c2ccccc2)c(N2CCCC2)c1/C=N/n1cnc2scc(-c3ccccc3)c2c1=O	3.2µM*	25%	-8%	parental cAMP=17
O=C(Nc1ccccn1)c1cccc(S(=O)(=O)N2CCOCC2)c1	-6%	-1%	-8%
Clc1ccc(-c2nnc(-c3ccccc3)o2)c(Cl)c1	?	32µM*	-31%
CC1(C)c2ccccc2N2CC(=O)NC21/C=C/c1ccco1 (centres undefined)	2.5µM*	12%	-9%	parental cAMP=10
CC1=C(C(=O)Nc2cccnc2)C(c2ccc(Cl)cc2)n2nc(SCc3ccccc3)nc2N1 (centres undefined)	·	·	-15%[10.9 µM]
COCCn1nnnc1C(c1cccs1)N1CCN(c2nc3ccccc3s2)CC1 (centres undefined)	13%	20%	-14%
Cc1ccccc1NC(=O)N1C2CCCC1CC(NC(=O)C1CC1)C2 (centres undefined)	6%	1%	-5%	parental cAMP=20[25.6 µM]
NC(=O)c1nsc(C(=O)N(CC(=O)NCc2ccc3c(c2)OCO3)C2CCCC2)c1N	13µM*	13%	5%	parental cAMP=7
COc1ccc(OC)c(NC(=O)CCN2CCN(c3ccccc3F)CC2)c1	14%[11.4 µM]	12%[11.4 µM]	-9%
N#CCCn1c(=O)cnc2cnc(N3CCNCC3)nc21	5%	11%	·
Cc1nnc(SCC(=O)Nc2nccs2)s1	-1%	2%	3%
c1cncc(CNc2nc(-c3cccnc3)nc3ccccc23)c1	25µM*	-5%	-4%
SMILES	TSHR agonist	HEK293 cAMP cs	Peg3 imprint	others
O=C(N/N=C1/C[C@@H](O)[C@@H](O)[C@@H]2[C@@H]3C(=O)N(C[C@@H]4CCCO4)C(=O)[C@H]3CC[C@@H]12)OCc1ccccc1	-3%[11.4 µM]	2%[11.4 µM]	·
Cn1c(=O)oc2cc(S(=O)(=O)NCCC(=O)NCc3ccc(F)cc3)ccc21	·	·	20%[10.9 µM]
CC1CCc2sc3ncn4nc(C(=O)NCc5ccco5)nc4c3c2C1 (centres undefined)	?	?	4%
CC1CCN(S(=O)(=O)c2cccc(C(=O)Nc3ccccn3)c2)CC1	25µM*	14%	-15%	parental cAMP=16
O=C(NCC1CC1)[C@@H]1C[C@H]1[C@@H](NP(=O)(c1ccccc1)c1ccccc1)c1ccccc1	?	13µM*	-9%
COc1ccc(OC)c(CCNc2ncnc3onc(C)c23)c1	·	·	-19%[10.9 µM]
Cc1ccc(C)c(Cn2c(C(C)O)nc3ccccc32)c1 (centres undefined)	4µM*	18%	-9%	parental cAMP=-3
COc1cccc(N2C(=O)CSC23C(=O)N(CC(=O)NCc2ccc(C)cc2)c2ccccc23)c1 (centres undefined)	·	·	-7%[10.9 µM]
CC1Oc2ccccc2N(CC(=O)c2cccc(Cl)c2)C1=O (centres undefined)	?	?	-15%
COc1cc(C2Nc3cccc4cccc(c34)N2)cc(OC)c1O	-10%	-2%	-3%
COc1ccc(NC(=O)N2CCc3c(sc4c3CCCC4)C2c2ccccc2OC)cc1 (centres undefined)	·	·	-17%[10.9 µM]
O=C1CC(/C=C/c2ccco2)=Nc2ccccc2N1	11%	8%	4%
CCOc1ccccc1NC(=O)Nc1nnc(N2CCCC(C)C2)s1 (centres undefined)	·	·	-7%[10.9 µM]
C=C(C)Cn1c(-c2ccccc2)nc2ccccc21	3.2µM*	71%[11.4 µM]	-13%	parental cAMP=?
O=C(COc1ccccc1)Nc1ccccc1N1CCN(c2ccc(F)cc2)CC1	?	7.9µM*	19%
CCc1cc(C(=O)OC)c(N2C(=O)C3C4C=CC(C4)C3C2=O)s1 (centres undefined)	7.9µM*	4%	4%
CC(c1ccco1)N(C(=O)COc1ccc(Cl)cc1)c1ccccn1 (centres undefined)	13%	10%	-18%
Cn1c(=O)c2c(ncn2CC(=O)Nc2cccc(Cl)c2Cl)n(C)c1=O	·	·	12%[10.9 µM]
CCOc1ccc(CNC(=O)Cn2nc(C)c3sc4ccccc4c3c2=O)cc1	·	·	-18%[10.9 µM]
CN1CCN(/C=N/c2c(C#N)cnn2C)CC1	3%	-1%	-4%
O=C(Nc1ccc(N2CCOCC2)cc1)C1CC1	-2%	3%	-4%	parental cAMP=5[25.6 µM]
Cc1ccc(-c2noc(COc3ccccc3C)n2)cc1	?	25µM*	-15%
Cc1ccc(C)c(Nc2nnc(-c3ccc(C)c(S(=O)(=O)NCC4CCCO4)c3)c3ccccc23)c1 (centres undefined)	·	·	-14%[10.9 µM]
Cc1nc(NC(C)c2ccccc2)c2oc3ccccc3c2n1 (centres undefined)	?	16µM*	-19%
CCC(C)(C)n1nnnc1CN(Cc1ccco1)Cc1cc2cc3c(cc2[nH]c1=O)OCO3	25µM*	12%	0%	parental cAMP=-12
SMILES	TSHR agonist	HEK293 cAMP cs	Peg3 imprint	others
Cc1nc2ccc(NC(=O)c3ccc(S(=O)(=O)N4CCOCC4)cc3)cc2s1	26%	31%	-6%	parental cAMP=?
CCOC(=O)c1ccc(NC(=O)CCn2ccc(C)n2)cc1	·	·	-8%[10.9 µM]
CC1(C)c2ccccc2N2CCC(=O)NC21/C=C/c1ccco1 (centres undefined)	3.2µM*	17%	-19%	parental cAMP=13
CC(C)CCSc1nc2c(c(=O)[nH]c(=O)n2C)n1CCc1ccccc1	?	10µM*	6%
O=C1c2ccccc2N2C(=O)c3ccccc3C2N1O (centres undefined)	7%	9%	-14%
CCN(c1ccccc1)S(=O)(=O)c1ccc(Oc2ccc(-n3ccnc3)cc2)nc1	25µM*	20%	-15%	parental cAMP=-2
Cc1sc2nc(SCc3nc4ccccc4[nH]3)n(Cc3ccco3)c(=O)c2c1C	26%	15%	-1%
CCC(Sc1nc(C)cc(=O)[nH]1)C(=O)Nc1nnc(C)s1 (centres undefined)	-1%	0%	-2%
COc1ccc(CNc2cc(-c3ccccc3CN(C)C)ncn2)c(OC)c1	22%	30%	-7%
CCCc1cc(=O)oc2cc(C)c(CN3CCCC3)c(O)c12	·	2%	2%

Screening data deposited in PubChem by National Center for Advancing Translational Sciences (NCATS).
